Measurements reported in PubChem BioAssay (NCI).
Compounds without any hit were thinned out: in the full panel of roughly 83,000, 20% have a hit.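 Negative percent growth values reflect cell death: -40 means 40% of the cells present at the start died, and -100 means all died.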 Unmarked numbers belong to inactive results. Activity calls are given as the source filed them. The calls were made as follows: active = growth percent below 10; inactive = the rest.

Test system: OVCAR-3 ovarian
Test: NCI-60 one-dose screen, 48 h (100 = growth as untreated, 0 = no growth, -100 = all killed)
Conditions: 10 µM unless noted

| Structure (SMILES) | growth |
| --- | --- |
| O=C1Nc2ccccc2/C1=C\c1cccc(/C=C2/C(=O)Nc3ccccc32)n1 | -89.6% (active) |
| COc1ccc(/C=N/NC(=O)c2cccc3cc[nH]c23)cc1O | 1.58% (active) |
| CCN1C(=O)N(CC)C2C1NN=c1s/c(=C3\C(=O)Nc4ccccc43)c(=O)n12 (stereo not drawn) | -12.8% (active) |
| CC(C)(O)C1CCCN1C(=O)c1ccccc1I (stereo not drawn) | 92.5% |
| O=C1NC(=S)NC(=O)C1=Cc1cccc(C=C2C(=O)NC(=S)NC2=O)c1 | 108% |
| Cn1c2c(Cl)c(Cl)ccc2c2cc(N)[nH]c(=O)c21 | 86.2% |
| COc1ccc(-c2cnnc3c(-c4cccc(C(F)(F)F)c4)cnn23)cc1 | 26.4% |
| O=C1Nc2c(ccc(Cl)c2Cl)/C1=C/c1ccc([N+](=O)[O-])cc1 | 108% |
| COc1ccc(-c2nc(SCC(C)C)nc(N/N=C(/C)c3ccc(OC)c(OC)c3)c2C#N)cc1 | 79.7% |
| NS(=O)(=O)c1cccc(NC(=O)C(=O)C2C(=O)Nc3ccccc32)c1 (stereo not drawn) | 96.6% |
| O=S(=O)(c1cccc(NC2=Nc3cccc4cccc2c34)c1)N1CCCC1 | 84.3% |
| CCOC(=O)c1c(SC)nn(-c2cc(=O)[nH]c3ccc(Br)cc23)c1N | 105% |
| CC(=O)c1c[nH]c2ccc(-c3ccnc(Nc4ccc(NC(=O)C5CCCC5)c(CN5CCOCC5)c4)n3)cc12 | -7.43% (active) |
| COc1ccc(/C=C(/c2ccccc2)[N+](=O)[O-])cc1 | -96.5% (active) |
| O=C1Nc2c(ccc(Cl)c2Cl)/C1=C/c1ccccn1 | 84.6% |
| CCN(CCNc1cc(OC)cc2cccnc12)CCc1ccccc1 | 79% |
| COc1cc2nc(-c3ccc(C#N)cc3)[nH]c(=O)c2cc1OC | 109% |
| CCCOc1nc(SCCC)nc2c1cnn2-c1ccccc1 | 94.8% |
| O=S(=O)(c1ccccc1)N1CCCc2ccccc21 | 102% |

| Structure (SMILES) | growth |
| --- | --- |
| O=C(Nc1ccc(Cl)cc1)Nc1ccc(Cl)c(Cl)c1 | -31% (active) |
| COc1cc(NCC(O)CN(CC(C)C)C2CCCC2)c2ncccc2c1 (stereo not drawn) | 63.7% |
| COc1ccc(Nn2c(SCC(=O)Nc3nc(-c4ccc(Cl)cc4)cs3)nc(C)c2C)cc1 | 60.7% |
| COc1cccc2c1C(=O)c1c(O)c3c(c(O)c1C2=O)C[C@@](O)(C(=O)CO)C[C@@H]3O[C@H]1C[C@H](N)[C@@H](O)[C@H](C)O1 | -0.462% (active) |
| Clc1ccc(N2N=C(c3cccc(Nc4ccncc4)c3)CC2c2ccc3c(c2)OCO3)cc1 (stereo not drawn) | 23.5% |
| O=C(N/N=C/c1ccncc1)c1ccccc1Nc1cccc(C(F)(F)F)c1 | 64.7% |
| COc1ccc(Cc2nc3cc(OC)c(OC)cc3c(=O)[nH]2)cc1 | 78.9% |
| COc1ccc(-c2c[nH]c(C(=O)O)c2-c2cc(OC)c3c(c2OC)OCO3)cc1 | 109% |
| Clc1ccc(N2N=C(c3cccc(Nc4ccncc4)c3)CC2c2ccccc2)cc1 (stereo not drawn) | 97.1% |
| COc1ccc(Cn2nc(-c3cc(OC)c(OC)c(OC)c3)c3c2CCc2cnoc2-3)cc1OC | 39.7% |
| COc1cc2nnn3c4ncccc4c(N=O)c3c2cc1OC | 120% |
| Clc1nc(Cl)c2ncn(CC3(Cn4cnc5c(Cl)nc(Cl)nc54)COC3)c2n1 | -93.3% (active) |
| C(=N\Nc1ncc(-c2cc3cc4c(cc3o2)OCO4)s1)/c1c[nH]c2ccccc12 | -44.4% (active) |
| COc1ccc(-c2nn(Cc3ccccc3)c3c2-c2oncc2CC3)cc1OC | 113% |
| COc1cc(/C=C/C(=O)c2c(C)oc3nc[nH]c(=O)c23)ccc1O | 108% |
| CCc1nc(C)cn1C(=O)OCc1nc2nc(Cl)nc(N3CCOCC3)c2[nH]1 | -80.9% (active) |
| O=C(Nc1ccccc1)Oc1ccccc1-c1ccccc1 | 106% |
| COc1ccc(C(O)c2cc3c(N)c(C(=O)Nc4ccccc4)sc3nc2C)cc1 (stereo not drawn) | -16.7% (active) |
| CCC(C)N(CCNc1cc(OC)cc2cccnc12)CCC(C)C (stereo not drawn) | 64% |
